Source: PubChem
Hits are enriched below; roughly 3.5% of the tested compounds scored in any of these assays.
TEAD-YAP inh: TEAD-YAP interaction inhibition, primary screen, TEAD-YAP interaction inhibitor project, luminescence, HEK-TIYL cells | TEAD-Gal4/YAP UAS-luciferase luminescence | AID 1259422, 2018 | 640,000 compounds, 1.4% hits | inhibition, % at 9.12 µM; in the data active means inhibition above about 32%;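 further: 0% = median of test compound wells and 100% = reference inhibitor wells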
GPR151 ag: activators of human GPR151, primary screen, cell-based, PathHunter beta-arrestin, luminescence. G-protein coupled receptor 151 (Homo sapiens), Q8TDV0. PathHunter beta-arrestin GPR151 cells. activation, % at 11.2 µM. 650,000 compounds, 1% hits. AID 1508602, 2020; in the data active means activation above about 4.9%;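 further: 0% = median of compound wells and 100% = cells with positive control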
FBW7 act: FBW7 E3 ligase activators, primary screen, biochemical, AlphaScreen, human | F-box/WD repeat-containing protein 7 (Homo sapiens), Q969H0 | AlphaScreen FBW7–phospho-cyclin E peptide binding, activator screen | normalized activity (activation), % at 26.1 µM | 650,000 compounds, 0.13% hits | AID 1259310, 2017; in the data active means normalized activity above about 1.9%;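 further: purified mutant Fbw7 with reduced substrate affinity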
Target sequence (Q969H0 whole entry, looked up): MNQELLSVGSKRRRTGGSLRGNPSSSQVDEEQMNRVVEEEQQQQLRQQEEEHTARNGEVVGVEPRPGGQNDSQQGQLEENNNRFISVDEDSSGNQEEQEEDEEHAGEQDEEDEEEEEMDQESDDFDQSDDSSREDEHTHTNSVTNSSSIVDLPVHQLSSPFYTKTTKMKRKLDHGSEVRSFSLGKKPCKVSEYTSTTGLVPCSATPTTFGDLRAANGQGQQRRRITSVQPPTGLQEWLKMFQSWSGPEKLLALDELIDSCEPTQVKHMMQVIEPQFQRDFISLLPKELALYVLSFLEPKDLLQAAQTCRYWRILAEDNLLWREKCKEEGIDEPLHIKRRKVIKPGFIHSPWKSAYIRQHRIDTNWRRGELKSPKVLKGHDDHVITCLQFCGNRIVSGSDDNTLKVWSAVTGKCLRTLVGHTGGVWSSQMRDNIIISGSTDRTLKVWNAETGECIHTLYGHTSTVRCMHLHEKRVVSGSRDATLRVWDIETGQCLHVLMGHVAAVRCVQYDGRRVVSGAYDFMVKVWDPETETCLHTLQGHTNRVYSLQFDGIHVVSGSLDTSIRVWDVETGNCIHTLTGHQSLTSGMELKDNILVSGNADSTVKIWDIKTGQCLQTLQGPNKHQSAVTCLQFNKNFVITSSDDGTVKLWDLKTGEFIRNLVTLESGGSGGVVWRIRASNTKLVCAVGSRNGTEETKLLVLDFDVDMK
MITF inh: MITF inhibitors, primary screen, biochemical, AlphaScreen, human; AlphaScreen MITF homodimerization, bead proximity signal; inhibition, % at 2.6 µM; 650,000 compounds, 0.91% hits; AID 1259374, 2018; in the data active means inhibition above about 50%;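 further: 0% = vehicle wells with protein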
Starred values were filed as active, the others as inactive.

SMILES | TEAD-YAP inh | GPR151 ag | FBW7 act | MITF inh
CCc1cc2c(SCC(=O)c3ccccc3)ncnc2s1 | -44.7 | -1.1 | 0.2 | 5.7
CCOc1ccc(-c2cc(C(=O)N/N=C/c3ccc(O)c(OCC)c3)[nH]n2)cc1 | 43.0* | 4.0 | -0.1 | 9.6
COc1ccc(S(=O)(=O)Oc2ccc(C=O)cc2OC)cc1 | 47.1* | -0.7 | 0.1 | 7.0
O=C(NCc1ccccc1)C(=O)Nc1ccc(Cl)c(C(F)(F)F)c1 | 8.7 | -0.2 | 0.5 | 6.0
Cc1cc(=O)[nH]c(N/N=C/c2c(O)ccc3ccccc23)n1 | 88.9* | -0.6 | -0.9 | 62.3*
CNC(=O)NC(=O)C(C)N1CCN(c2ccccn2)CC1 (stereo unspecified) | -5.2 | 1.1 | 0.6 | 15.2
COc1cc(C)c(/C=C2/C(=O)NC(=O)N(Cc3ccco3)C2=O)c(OC)c1 | 8.7 | -0.8 | 0.0 | 63.5*
CSc1ccc(CN2CCCC(C(=O)Nc3cccc(-n4cnnn4)c3)C2)cc1 (stereo unspecified) | 36.8* | -1.3 | 0.2 | 1.1
Cc1cc(C)n2c(SCCNCCO)nnc2n1 | 5.5 | 1.2 | 0.0 | 27.1
O=C(NC1CC1)c1ccc(-c2nc(NC3CC3)c3ncn(-c4ccccc4)c3n2)cc1 | 33.4* | -0.2 | 0.2 | -13.6
COc1cc2nc(Nc3ccccn3)nc(Nc3ccc(Oc4ccccc4)cc3)c2cc1OC | -6.0 | -1.8 | -0.2 | -6.2
CCOC(=O)[C@@H]1Nc2ccc(C(=O)O)cc2[C@@H]2C=CC[C@H]12 | -0.2 | -1.4 | -0.6 | 73.7*
CCOC(=O)N(CC#N)c1ccc(C)cc1 | -3.8 | 0.5 | -0.1 | 6.2
CCOC(=O)c1ccc2c(c1)[C@@H]1C=CC[C@@H]1[C@H](C(=O)OCC)N2 | -1.6 | -0.2 | -0.2 | 9.6
CCN(CC)Cc1c(O)ccc2c([N+](=O)[O-])c(C)n(-c3ccc(OC)cc3)c12 | 37.0* | -0.5 | 0.0 | -6.9
O=C(CSc1nc2ccccc2c(=O)n1NC(=O)Cc1ccccc1)NCC1CCCO1 (stereo unspecified) | -0.6 | 0.3 | 0.0 | 2.8
O=C(CCl)NC(Cc1ccccc1)c1ccccc1 (stereo unspecified) | 57.8* | 0.0 | 0.0 | 11.0
COc1ccc(C(=O)N/N=C(\C)CC(=O)Nc2ccccc2Br)cc1OC | 41.5* | -1.7 | -0.3 | -12.4
COC(=O)c1ccccc1Sc1c(-c2ccccc2)nc2ncccn12 | 45.2* | 0.8 | 0.0 | 6.7
CC(=O)N1c2ccccc2NC2=C(C(=O)CCC2)C1c1cccs1 (stereo unspecified) | 49.3* | 1.2 | -0.1 | -3.3
Cc1cccc(-c2nnc(SCC(=O)Nc3ccccc3F)o2)c1 | 63.8* | -0.4 | 0.0 | -1.3
CCCc1ccc(-c2ccc(OC(=O)C3CCCCC3)cc2)nc1 | 72.7* | -1.6 | -0.1 | 0.0
Cc1cc([N+](=O)[O-])ccc1NC(=O)Cc1ccc(F)cc1 | 7.6 | -0.1 | -0.1 | -7.3
OCC1(CC2CCCCO2)CCN(Cc2cn[nH]c2C2CCCCC2)CC1 (stereo unspecified) | -1.0 | 2.6 | 0.3 | 11.6
O=c1[nH]nc(N/N=C/c2c(O)ccc3ccccc23)c(=O)[nH]1 | -9.7 | 0.7 | -0.8 | 9.6
SMILES | TEAD-YAP inh | GPR151 ag | FBW7 act | MITF inh
CCCNc1nc(-c2ccc(OC)nc2)nc2c1ncn2-c1ccccc1 | 32.6* | -0.4 | 0.0 | 7.0
O=C(Nc1cc(C(F)(F)F)ccc1OCC(F)(F)F)c1ccccc1Oc1ccc(C(F)(F)F)cc1[N+](=O)[O-] | 5.5 | 2.3 | 0.2 | 6.2
CC(=O)N1CCc2c(sc(NC(=O)c3cc(Cl)sc3Cl)c2C#N)C1 | 12.5 | 1.1 | 0.9 | -7.4
O=C1CC(c2ccc3c(c2)OCCCCO3)Oc2ccccc21 (stereo unspecified) | 58.9* | -0.1 | -0.1 | 0.1
O=C(CN1CCCc2ccccc21)N/N=C/c1ccco1 | 67.7* | -1.9 | 0.0 | -8.3
N#Cc1nc(COc2ccc(Br)cc2)oc1NCc1ccco1 | 6.0 | 1.3 | 22.9* | 5.0
CCC(=O)NC(c1ccccc1OC)c1cc([N+](=O)[O-])c2cccnc2c1O (stereo unspecified) | -11.6 | 0.7 | -0.8 | 97.6*
O=C(NCCCc1ccccc1)C1CC12CCN(C1CCSC1)CC2 (stereo unspecified) | 5.9 | -0.7 | 0.0 | 11.9
COCCCNC(=O)c1ccc(Cl)c([N+](=O)[O-])c1 | -10.2 | 0.0 | 0.1 | -12.9
COC(=O)/C(=C/c1cccc(Br)c1)NC(=O)c1ccco1 | -3.0 | -1.6 | 0.1 | 2.0
CC(=O)Nc1cc(NC(C)=O)cc(C(=O)Nc2nc3c(s2)CCCC3)c1 | 52.2* | 1.2 | -0.2 | 5.6
